Source: PubChem BioAssay (National Center for Advancing Translational Sciences (NCATS))
RORg inh: inhibitors of mouse ROR gamma transcriptional activity. P51450. Drosophila S2 Gal4-RORgamma UAS-luciferase reporter, 20 h. Potency, µM (titrated, usually from 53.6 µM), for inactives: at the top dose activity change, negative = inhibition, most hits filed as inhibitors. actives 5.4% (n = 310,000); note: nearly all actives have a fitted effect of over 60% in size
Target sequence (P51450 whole entry, looked up, the tested form may be a part): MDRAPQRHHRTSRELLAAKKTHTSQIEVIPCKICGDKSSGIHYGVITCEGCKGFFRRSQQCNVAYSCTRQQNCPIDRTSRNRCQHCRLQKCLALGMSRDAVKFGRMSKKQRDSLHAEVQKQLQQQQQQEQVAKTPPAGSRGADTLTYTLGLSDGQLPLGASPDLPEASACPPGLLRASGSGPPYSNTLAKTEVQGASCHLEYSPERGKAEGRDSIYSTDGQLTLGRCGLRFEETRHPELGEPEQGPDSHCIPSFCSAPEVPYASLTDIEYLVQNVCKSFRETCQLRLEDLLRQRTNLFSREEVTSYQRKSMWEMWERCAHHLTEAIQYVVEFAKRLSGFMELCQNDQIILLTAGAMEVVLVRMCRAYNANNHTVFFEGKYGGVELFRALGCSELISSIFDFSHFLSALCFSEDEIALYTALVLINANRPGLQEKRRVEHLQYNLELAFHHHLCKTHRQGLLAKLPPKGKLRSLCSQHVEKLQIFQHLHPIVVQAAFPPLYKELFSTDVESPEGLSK
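In this cell-based reporter format, copper sulfate (700 uM final) drives Gal4–ROR gamma fusion expression from a metallothionein promoter in Drosophila Schneider cells; compounds preincubated 1 hr, reporter read after 20 hr at ambient temperature.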
VP16 counter: Gal4-VP16 reporter inhibition counter-screen. Drosophila S2 Gal4-VP16 UAS-luciferase, luminescence, 20 h. Potency, µM (titrated, usually from 53.6 µM), for the others: at the highest dose activity, negative = inhibition, usual class: inhibitors. actives 3.5% (n = 310,000). AID 2546;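 note: Gal4-VP16 expression switched on by copper sulfate through the metallothionein promoter; nearly all actives have a fitted effect of over 50% in size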
TDP1 block: TDP1 (human) enzyme inhibition; recombinant TDP1, AlphaScreen DNA substrate cleavage; Potency, µM (top dose mostly 130 µM), without a hit: top-dose activity change, negative = inhibition, hits mostly inhibitors; actives 0.28% (n = 350,000); note: nearly all actives have a fitted effect of over 40% in size
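Here, a 5' biotin and 3' phosphotyrosine-FITC DNA oligonucleotide reports Tdp1 activity: intact substrate bridges AlphaScreen beads, while cleavage leaves a 3' phosphate and drops signal. All incubations at room temperature.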
TDP1 cell noCPT: qHTS for Inhibitors of human tyrosyl-DNA phosphodiesterase 1 (TDP1): qHTS in cells in absence of CPT. actives 15% (n = 420,000). DT40 Tdp1-/- hTDP1 cells, no CPT, ATP luminescence, 48 h. Potency, µM (titrated, usually from 46.2 µM), for inactives: at the top dose activity change, negative = growth inhibition, most hits filed as inhibitors; note: nearly all actives have a fitted effect of over 55% in size
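DT40 Tdp1-/-;hTDP1 cells, no CPT (DMSO vehicle only), 400 cells/well; compounds pin-transferred; ≥48 hr, 37 °C; CellTiter-Glo 30 min RT dark, luminescence read.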
DT40 TDP1 CPT: DT40-hTDP1 cell growth loss with CPT; AID 686979; chicken DT40 Tdp1-/-;hTDP1 cells + 20 nM CPT, ATP luminescence, 48 h; Potency, µM (titrated, usually from 46.2 µM), without a hit: top-dose activity change, negative = growth inhibition, hits mostly inhibitors; actives 12% (n = 420,000); note: nearly all actives have a fitted effect of over 55% in size
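Chicken DT40 Tdp1-/- cells stably complemented with human TDP1 were seeded at 400 cells/well in medium containing 20 nM camptothecin, exposed to pin-transferred compounds, and grown at 37 °C for at least 48 hr. Viability was read as ATP luminescence.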
Numbers without * were called inactive; ? = inconclusive; nt = no result shown; ! = not active in a repeat; [ ] = remark or other dose. Sampled rows, rich in hits. Any-hit rate of the full collection: about 19%. Calls come from the whole dose curve; as a rule, active = well fitted curve in the direction sought with a large enough effect; inconclusive = small, poorly fitted or top-dose-only effect, or another doubt; inactive = no such curve, though single readings can be large; an effect the other way counts as inactive or inconclusive. % is set by controls: 0 for no effect and ±100 for the full control effect; potency is the fitted concentration of half-maximal effect.

SMILES	RORg inh	VP16 counter	TDP1 block	TDP1 cell noCPT	DT40 TDP1 CPT
Cc1ccc(Nc2c(-c3c[nH]c4ccccc34)nc3cc(C)ccn23)cc1	nt	nt	10.0%	23.1µM*	23.1µM*
O=C(CSc1nnc(COc2ccccc2)o1)Nc1cc(C(F)(F)F)ccc1Cl	nt	nt	nt	5.6%	-23.8%
Cc1c(NC(=O)c2cccc3c(Cl)cccc23)cccc1-c1nc2ccccc2o1	nt	nt	3.2%	20.6µM*	14.6µM*
CCC(C(=O)NC(C)(C)C)n1c(-c2ccc(C)cc2)nc2ccccc21 (configuration not stated)	nt	nt	nt	-26.5%	-29.1%
COc1ccc(/C=C/C(=O)NC(=S)NN2CCCCC2c2cccnc2)cc1OC (configuration not stated)	12.6µM*	15.8µM*	0.0%	-21.7%	-0.1%
Cc1cc(C(C)(C)C)ccc1OCCN(C)C	-22.8%	-1.8%	-10.5%	2.1%	-27.2%
COc1ccc(N2CCN(c3oc(Cc4ccccc4)nc3C#N)CC2)cc1	?	-8.2%	8.2%	13µM*	?
Cc1ccc(-c2cc(C(=O)Nc3ccc(S(=O)(=O)Nc4nccs4)cc3)c3ccccc3n2)c(C)c1	67.6%	-17.2%	11.0%	?	2.8%
CSc1nc(C)c2c(n1)N(c1ccc(C(C)C)cc1)CC2	-39.3%	-1.4%	-2.5%	20.6µM*	?
c1ccc(Nc2nc(N3CCCCC3)nc(N3CCNCC3)n2)cc1	-12.5%	-10.7%	4.0%	18.4µM*	29.1µM*
COc1ccc(N2CCN(C(=O)Cc3csc(NC(=O)Nc4ccccc4OC)n3)CC2)cc1	nt	nt	8.2%	16.4µM*	16.4µM*
COc1cc(S(=O)(=O)N2CCN(Cc3ccc4c(c3)OCO4)CC2)c(C)cc1C	?	-19.1%	5.3%	?	14.6µM*
Cc1ccccc1C(=O)Nc1nnc(CC(=O)N/N=C/c2ccco2)s1	-1.1%	-1.1%	6.2%	-2.0%	-2.8%
COc1ccc(-c2[nH]ncc2CN(C)C(C)c2cccs2)c(F)c1 (configuration not stated)	-3.8%	5.9%	2.7%	?	16.4µM*
COc1ccc(CCn2c(=O)c3cccnc3n(CC(=O)Nc3cccc(C)c3)c2=O)cc1OC	nt	nt	2.0%	-12.7%	-14.7%
CCOc1ccc(NS(=O)(=O)c2ccc3[nH]cc(C(=O)N(C)C4CCCCC4)c(=O)c3c2)cc1	nt	nt	-3.8%	-7.5%	3.6%
COc1ccc(Cn2c(SCc3ccc(C(=O)NCc4ccc(C)cc4)cc3)nc3cccnc32)cc1	nt	nt	0.0%	?	?
CC(=O)c1cccc(OCc2cc(C(=O)N3CCSCC3)no2)c1	-20.5%	-4.2%	2.4%	-2.1%	-7.2%
O=C(N/N=C/c1ccc(O)cc1O)c1ccc(NC(=O)C2CCCCC2)cc1	?	?	-2.4%	7.31µM*	6.51µM*
O=C(NCCc1ccc(Cl)cc1)C12CC3CC(CC(O)(C3)C1)C2	23.5%	22.1%	3.1%	10.9%	12.7%
COc1cccc(-c2ccc3ncnc(NCc4ccccc4)c3c2)c1	-0.4%	-18.6%	nt	20.6µM*	?
O=C1/C(=C/N(C(=O)c2ccco2)c2ccc(Br)cc2)Sc2ccccc21	35.5µM*	12.6µM*	3.1%	14.6µM*	?
O=C(COC(=O)c1ccccc1)c1ccc(Br)cc1	10.8%	6.8%	0.0%	-14.5%	?
O=C(Cc1coc2ccc3ccccc3c12)Nc1nnc(C2CC2)s1	?	-12.5%	3.1%	23.1µM*	?
Cc1ccccc1C(=O)N1CCN(c2ccc(NC(=O)c3ccco3)cc2)CC1	?	14.0%	13.8%	?	-15.4%
SMILES	RORg inh	VP16 counter	TDP1 block	TDP1 cell noCPT	DT40 TDP1 CPT
N#CCCn1c(=O)c(-c2cc(F)cc(F)c2)nc2cnc(N3CCOCC3)nc21	6.3%	-2.5%	nt	3.6%	6.1%
C=CCc1c(C)nc2c(OC)cccc2c1Cl	-41.3%	-5.4%	1.2%	?	?
N=C1N=C(N)c2cc3ccccc3cc21	-2.3%	-6.3%	11.6%	24.3µM*	?
Cn1c(NC(=O)CC2CCCCC2)cc(=O)n(C)c1=O	?	-2.7%	nt	?	-29.6%
CC1CCCC(n2c(=S)[nH]c3ccccc3c2=O)C1C (configuration not stated)	0.282µM*	0.631µM*	7.4%	?	?
Cc1ccc(NC(=S)NC(=O)C2CCCC2)cc1C	3.55µM*	4.47µM*	-6.3%	?	?
CCN1C(=O)c2ccc(C(=O)Nc3cccc(C(=O)O)c3)cc2C1=O	10µM*	?	nt	-1.3%	12.9%
Cc1ccccc1CS(=O)(=O)CCC(=O)NCCN1CCN(c2cccc(Cl)c2)CC1	?	-0.8%	3.9%	14.6µM*	23.1µM*
Cc1nc(C(=O)O)cc2c1[nH]c1ccccc12	nt	nt	nt	?	-14.5%
CCCCn1c(SCn2nnc3ccccc3c2=O)nc2cc(S(N)(=O)=O)ccc21	-1.0%	2.8%	-4.5%	?	-23.9%
CC(C)CC(NC(=O)c1ccccc1)C(=O)N/N=C/c1ccco1 (configuration not stated)	26.4%	-2.8%	nt	?	-24.1%
COc1ccccc1NC(=O)C1=C(C)Nc2c(C(=O)Nc3ccc(F)cc3)cnn2C1c1cccc([N+](=O)[O-])c1 (configuration not stated)	nt	nt	2.1%	23.1µM*	?
CC(C)n1cc(CN2CCC(n3nccc3NC(=O)CCCc3ccccc3)CC2)cn1	0.0%	7.1%	3.3%	-3.2%	2.0%
O=C(Cn1cnc2ccccc21)Nc1cccc(S(=O)(=O)N2CCCC2)c1	nt	nt	1.3%	4.11µM*	5.8µM*
O=C(NCC1CCN(Cc2ccccc2Cl)CC1)c1cc2ccc3cccnc3c2[nH]1	nt	nt	3.2%	16.4µM*	?
CCN1C(=S)N[C@@H](CCc2ccccc2)C(C(=O)OC)=C1C	4.47µM*!	?	nt	?	?
CCCn1nnc(NC(=O)c2ccccc2Cl)n1	-21.7%	27.3%	6.6%	-8.9%	-0.2%
COc1cccc(CNC(=O)c2ccc3nc(-c4ccccc4)c(-c4ccccc4)nc3c2)c1OC	nt	nt	1.5%	?	23.1µM*
CS(=O)(=O)Nc1ccccc1C(=O)NCC1(N2CCCCC2)CCCCC1	-10.7%	8.4%	0.3%	-7.7%	-9.4%
Cc1cccn2c(=O)c(/C=C(\C#N)c3nc4ccccc4n3C)c(Oc3ccc(Br)cc3)nc12	nt	nt	2.1%	6.51µM*	10.3µM*
Cc1ccccc1C(=O)NNC(=S)Nc1cccc(C(F)(F)F)c1	?	?	8.0%	23.1µM*	?
COc1ccc(N2CCN(C(c3ccccc3OC)c3nnnn3C3CCCC3)CC2)cc1 (configuration not stated)	-0.4%	-2.1%	7.7%	20.6µM*	23.1µM*
CCSc1cnn(-c2ccccc2)c(=O)c1SCC	?	15.5%	4.6%	-10.1%	6.8%
O=C(Cc1cccs1)NC1C(=O)N2C(C(=O)[O-])=C(C[n+]3ccccc3)CSC12 (configuration not stated)	6.3%	2.2%	2.24µM*	nt	nt
OC(CN1CCCCCC1)CN(c1ccccc1)c1ccccc1 (configuration not stated)	?	?	5.4%	?	?
CN(Cc1ccc(OCC(O)CN(C)Cc2ccccc2)cc1)Cc1nccn1C (configuration not stated)	-0.5%	-7.3%	nt	?	?
